Sampled rows, rich in hits. Any-hit rate of the full collection: about 5.7%.
DAX1 inh-1: DAX1 (NR0B1) inhibitors on StAR promoter, primary screen, cell-based, luminescence, SF-1 (NR5A1), full-length DAX-1. HEK293T StAR-luciferase reporter, SF-1/DAX-1 repression relief. inhibition, % at 6.8 µM. hit rate 1.1% among 370,000;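 active means inhibition above the mean over all tested compounds plus 3 SD, cut at about 3.6% in these data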;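 further: 0% = DAX-1 cells with DMSO and 100% = cells lacking DAX-1 with DMSO; higher inhibition means more luminescence from relief of DAX-1 repression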
hgDAF-12 ag: H. glycines DAF-12 receptor agonists, primary screen, cell-based, luminescence, HEK293, GAL4 fusion, UAS-luciferase; Nuclear hormone receptor DAF-12 (Heterodera glycines), GAL4 fusion; HEK293 GAL4-hgDAF12 UAS-luciferase reporter, agonist luminescence; normalized to butyrate control; activation, % at 6.8 µM; hit rate 1.8% among 370,000; AID 687014, 2013;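 active means activation above a cutoff set at the mean of all screened compounds plus 3 SD, cut at about 10% in these data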;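 further: 0% = DMSO wells and 100% = sodium butyrate wells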
DAX1 inh-2: DAX1 (NR0B1) inhibitors, primary screen, cell-based, HEK293, Gal4-DAX1, luciferase luminescence; HEK293 Gal4-DAX1 luciferase reporter; inhibition, % at 6.75 µM; Nuclear receptor subfamily 0 group B member 1 (Homo sapiens), P51843; hit rate 0.99% among 340,000; AID 504766, 2011;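 active means inhibition above the mean over all tested compounds plus 3 SD, cut at about 4.2% in these data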;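 further: 0% = DAX1-transfected cells with DMSO and 100% = empty-vector control cells with DMSO; inhibition shows as a rise in luminescence from relieved DAX1 repression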
Target sequence (P51843 207-470 limits assumed): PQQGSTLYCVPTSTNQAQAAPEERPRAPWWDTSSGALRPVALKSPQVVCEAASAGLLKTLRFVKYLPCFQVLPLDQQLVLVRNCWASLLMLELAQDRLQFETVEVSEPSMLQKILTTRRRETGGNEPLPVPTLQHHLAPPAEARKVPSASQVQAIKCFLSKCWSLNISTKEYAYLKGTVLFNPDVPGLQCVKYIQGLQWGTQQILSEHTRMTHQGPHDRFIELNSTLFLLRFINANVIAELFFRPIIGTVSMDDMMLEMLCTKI
AHR activator: AHR activators, primary screen, cell-based, luminescence, luciferase reporter, human; activation, % at 5 µM; Aryl hydrocarbon receptor (Homo sapiens), P35869; AHR-responsive luciferase reporter cells; hit rate 2.5% among 320,000; in the data active means activation above about 47%;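 further: 0% = vehicle wells and 100% = reference agonist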
hcDAF12 agonist: H. contortus DAF-12 nuclear receptor activators, primary screen, cell-based, luminescence, HEK293, lit1-tk-luc reporter | HEK293 hcDAF-12 lit1-tk-luc reporter; 0% DMSO, 100% Δ7-dafachronic acid | activation, % at 6.8 µM | hit rate 1.4% among 370,000 | AID 652067, 2013;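 active means activation above the mean of all tested compounds plus 3 SD, cut at about 5.5% in these data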;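 further: 100% = response to 3 µM Δ7-dafachronic acid high control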
ssDAF12 agonist: S. stercoralis DAF-12 nuclear receptor activators, primary screen, cell-based, luminescence, HEK293, GRIP1 co-expression, lit1-tk-luc. hit rate 1% among 370,000. activation, % at 6.8 µM. Nuclear hormone receptor DAF-12 (Strongyloides stercoralis). HEK293 ssDAF-12/GRIP1 lit1-tk-luc reporter; % of 3 µM dafachronic acid response;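 active means activation above the mean over all tested compounds plus 3 SD, cut at about 0.9% in these data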;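 further: 0% = DMSO-only wells and 100% = 3 µM delta7-dafachronic acid wells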
hgDAF12 ag: H. glycines DAF-12 receptor agonists, confirmation, cell-based, luminescence, HEK293, GAL4-LBD fusion. activation, % at 6.8 µM. HEK293 GAL4-hgDAF12 luciferase reporter, agonist mode; percent of butyrate response. shares compounds with hgDAF-12 ag. hit rate 80% among 3,300;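 active means mean activation over triplicate wells above the hit cutoff derived from the earlier primary screen, cut at about 11% in these data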;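 further: 0% = DMSO low control and 100% = 2 mM sodium butyrate high control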
LXR ag 2: LXR agonists, Gal4 luciferase reporter, confirmation, counter-screen for hgDAF-12 agonist project, cell-based, luminescence, HEK293, H. glycines campaign; shares compounds with hgDAF-12 ag; 24 h; activation, % at 6.8 µM; 3,300 tested, under 10 active; AID 743051, 2013;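 active means mean activation of the triplicate above a set limit carried over from the primary screen, none filed active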
Target sequence (P55055 whole entry, looked up, the tested form may be a part): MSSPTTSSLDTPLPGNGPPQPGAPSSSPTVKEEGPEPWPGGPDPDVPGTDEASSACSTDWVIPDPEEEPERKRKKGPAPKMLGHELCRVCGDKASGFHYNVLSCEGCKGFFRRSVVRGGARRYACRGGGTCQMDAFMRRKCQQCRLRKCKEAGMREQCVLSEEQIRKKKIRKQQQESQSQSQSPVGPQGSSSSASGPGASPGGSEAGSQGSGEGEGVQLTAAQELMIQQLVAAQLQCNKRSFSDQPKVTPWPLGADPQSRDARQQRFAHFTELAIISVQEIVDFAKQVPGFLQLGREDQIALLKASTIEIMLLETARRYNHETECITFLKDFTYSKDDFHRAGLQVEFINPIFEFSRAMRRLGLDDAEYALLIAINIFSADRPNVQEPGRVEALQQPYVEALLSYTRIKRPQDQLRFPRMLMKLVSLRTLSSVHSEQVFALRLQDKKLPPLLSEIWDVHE
* = called active by the depositor; nt = no result given.

SMILES	DAX1 inh-1	hgDAF-12 ag	DAX1 inh-2	AHR activator	hcDAF12 agonist	ssDAF12 agonist	hgDAF12 ag	LXR ag 2
CCCC(CCC)=NNC(=O)c1ccccc1F	2.7	16.4*	2.8	5.2	1.5	0.1	4.3	0.1
CCCCNC(=O)c1cc(-c2ccc(F)cc2)on1	0.4	34.4*	4.1	-6.8	2.1	0.5	41.9*	0.6
COc1ccccc1NC(=O)Nc1ccc(C(=O)N2CCCCC2)cc1	2.2	13.6*	-0.9	2.3	1.4	0.1	10.8*	0.5
Cc1cccc(C)c1N1C(=O)c2ccccc2NC(=O)C1C(=O)NCc1ccco1 (configuration not stated)	-1.1	-1.5	nt	nt	-1.2	-1.6	nt	nt
O=[N+]([O-])c1ccc(NN=Cc2ccc3c(c2)OCO3)nc1	2.8	15.2*	7.2*	nt	4.2	-0.1	16.5*	0.9
Cc1ccc(-c2cc(C(=O)OC3CCOC3=O)c3ccccc3n2)c(C)c1 (configuration not stated)	-0.2	-0.3	-0.6	-2.7	-1.4	-1.4	nt	nt
CC(C)Cc1ccc(/C=C/C(=O)NC2CC2)cc1	3.4	13.3*	0.4	7.1	3.9	0.7	12.2*	0.4
O=C(CCCOc1ccc(Cl)cc1Cl)N1CCN(c2ccccn2)CC1	-0.5	1.3	-0.1	44.3	-1.5	-1.3	nt	nt
O=C1C=C(N2CCCCCC2)C(=O)N1c1ccc(Cl)cc1	1.7	14.7*	3.7	nt	5.1	-0.4	5.0	0.6
O=C(CNC(=O)OCc1ccccc1)NC1CCCCCCC1	0.6	0.5	1.6	-1.2	-2.1	-1.0	nt	nt
COc1cccc(-c2cc(-c3cccnc3)nc(N)c2C#N)c1	-0.5	-4.4	1.6	29.2	-0.4	-1.8	nt	nt
O=c1c2c(nc3cc(-c4ccc(Br)cc4)[nH]n13)CCCC2	3.7*	14.0*	6.3*	-3.7	1.4	1.4*	19.8*	1.1
COc1ccc(/C=C/c2nc3ccccc3n2Cc2ccccc2OC)cc1	4.4*	16.2*	2.6	20.4	5.2	0.1	11.9*	0.6
CC(C)(C)c1ccc(Cn2c(=N)n(CC(O)c3ccco3)c3ccccc32)cc1 (configuration not stated)	nt	nt	-0.6	3.0	nt	nt	nt	nt
O=C(c1cc(-c2ccc(Cl)cc2)on1)N1CCCC1	2.7	13.5*	1.9	-5.7	3.6	1.1*	15.7*	0.9
CN(CC(=O)NNC(=O)CNC(=O)c1ccccc1F)S(=O)(=O)c1ccc(Cl)cc1	1.1	2.2	-0.3	-2.2	-0.5	-1.3	nt	nt
CCC1(c2ccc(F)cc2)NC(=O)N(CC(=O)Nc2ccc(-c3nc4ccc(C)cc4s3)cc2)C1=O (configuration not stated)	3.8*	19.8*	1.5	2.5	4.6	0.6	15.9*	0.9
Cc1cc(=O)c2ccccc2n1CC(=O)NCc1ccccc1	-2.1	-4.4	-2.6	8.4	-3.6	-2.3	nt	nt
CC(OC(=O)c1cccc(S(=O)(=O)N2CCOCC2)c1)C(=O)NC1CCCCC1C (configuration not stated)	-0.1	17.9*	0.3	0.0	-0.4	-1.1	-0.1	0.0
CC(C)C(=O)NC(=S)NCC(=O)c1ccccc1	0.3	3.0	-0.3	5.7	-0.9	-1.1	nt	nt
COc1cc(/C=N/N2CCOCC2)ccc1OCc1ccccc1	1.4	17.9*	1.1	-2.8	1.7	0.2	3.4	0.2
COc1ccc(C(=O)Nc2ccc(SC(F)F)cc2)cc1	1.0	15.1*	-0.6	1.3	2.5	-0.7	11.5*	0.5
CC(=O)c1ccc(NC(=O)c2noc3c2CCCCC3)cc1	3.8*	13.8*	2.4	-6.4	2.4	0.8	17.1*	0.8
S=C(c1ccc2c(c1)OCO2)N1CCCCCC1	-0.5	2.5	-1.2	-0.2	-0.1	-1.2	nt	nt
O=C(Nc1nccs1)c1cn2ccccc2n1	3.6	15.1*	0.4	61.8*	5.8*	0.2	13.9*	0.6
SMILES	DAX1 inh-1	hgDAF-12 ag	DAX1 inh-2	AHR activator	hcDAF12 agonist	ssDAF12 agonist	hgDAF12 ag	LXR ag 2
Cc1occc1C(=O)N/N=C/c1cnn(C)c1C	3.2	15.8*	1.7	14.3	2.9	0.4	8.6	0.4
COC(=O)C1CCN(C(=O)c2ccc3nccnc3c2)CC1	0.0	-1.5	0.6	nt	1.7	-1.3	nt	nt
CSc1ccc(/C=N/NC(=O)c2cccs2)cc1	2.5	16.0*	nt	22.8	6.3*	0.4	17.9*	0.9
O=C(COc1cc(F)ccc1[N+](=O)[O-])NCCN1C(=O)CSC1=O	-0.3	23.2*	-0.9	3.8	-1.8	-0.7	-1.3	0.0
O=C(CCN1C(=O)S/C(=C\c2ccc(Cl)cc2)C1=O)Nc1ccc(C(=O)O)cc1	1.3	1.2	1.5	-1.7	-1.4	-0.7	nt	nt
CC1CCc2sc(C(=O)NN)cc2C1 (configuration not stated)	-0.3	-4.8	-0.5	38.7	-0.8	-1.5	nt	nt
Cn1nc(-c2ccccc2F)c2cc(C(=O)Nc3ccc4c(c3)OCCO4)sc21	-1.6	-4.1	-1.0	19.1	-4.3	-1.8	nt	nt
CC(=O)c1ccc(NC(=O)/C(Cl)=C/c2ccccc2)cc1	3.4	16.7*	1.9	-4.6	3.7	0.3	12.0*	0.9
C/C(=N\NC(=O)c1cc2ccccc2cc1O)c1cccs1	1.5	2.5	0.8	27.6	4.8	-0.3	nt	nt
O=C1N=c2ccccc2=C1c1sc(=S)n(NC(=O)c2cccc(O)c2)c1O	0.5	-1.7	1.5	nt	2.8	0.3	nt	nt
O=S(=O)(c1ccccc1Cl)N1CCC(O)(c2cccnc2)CC1	0.0	-2.7	-1.0	-0.1	-0.5	-0.5	nt	nt
CCCCc1c(C)nc2ccc(OC)cc2c1SCCC(=O)O	0.0	-4.4	0.9	2.8	0.4	0.1	nt	nt
CCOC(=O)C(=O)N1CCC(C(=O)NC2CCCc3ccccc32)CC1 (configuration not stated)	-0.2	1.3	nt	nt	-0.3	-1.1	nt	nt
COc1ccc(-n2cc(-c3ccccc3)nc2SC)cc1	2.0	15.0*	2.9	17.4	3.5	-0.8	11.4*	0.4
CCNC(=S)Nc1ccc(-c2nc3ccccc3[nH]2)cc1	4.4*	14.1*	4.2	34.0	2.0	-0.9	16.9*	0.6
